Here are results for six compounds from PubChem BioAssay.

Calls of active or inactive are those of the source.

The test system of test [1] is Plasmodium falciparum Sir2 (PF13_0152, Sir2A). The test can be described thus: Plasmodium falciparum Sir2A binding compounds – biochemical, small-molecule microarray, 635 nm fluorescence, primary screen (AID 1098).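 Also: score merges spot fluorescence intensity with its signal-to-noise ratio.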 Conditions: fluorescence 635 nm, higher = more signal.
A short description of test [2]: probe aDKK1 binding to arrayed compounds – biochemical, biotinylated probe, 635/667 nm fluorescence, primary screen (AID 1099).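 Also: score merges 667nm spot fluorescence with signal to noise across triplicate slides.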 Particulars: small-molecule microarray, higher = more signal.
Test [3] can be described thus: probe aCHRDL2 binding to arrayed compounds – biochemical, biotinylated probe, 635/667 nm fluorescence, primary screen (AID 1100). Particulars: small-molecule microarray, higher = more signal.
Test [4] in a line: change in splice reporter luminescence, either direction, cell-based, HEK293, spliceosome inhibition project, primary screen (AID 1101).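 Also: HEK293 cells carrying a splicing-competent luciferase reporter gene; test concentration not given here.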 Particulars: HEK293 splicing luciferase reporter, 24 h, higher = more signal, called active from +8 up or from −8 down.
Test [5] addresses Fibroblast growth factor 10 (Homo sapiens) (UniProt O15520). The test can be described thus: compounds binding fibroblast growth factor 10 – biochemical, small-molecule microarray, 635 nm fluorescence, primary screen (AID 1102). Conditions: FGF10 binding, fluorescence 635 nm, higher = more signal.
For test [6], the system named is glycogen synthase kinase-3 (GSK3A per assay name; protocol says GSK3B). The test can be described thus: compounds binding glycogen synthase kinase-3 – biochemical, small-molecule microarray, 635 nm fluorescence, GSK3A, primary screen (AID 1103). Also: the record names both GSK3A and GSK3B. Particulars: fluorescence 635 nm, higher = more signal.
The target of test [7] is Epidermal growth factor receptor (Homo sapiens) (UniProt P00533). As to the kind of experiment: compounds binding epidermal growth factor receptor – biochemical, small-molecule microarray, 635 nm fluorescence, primary screen (AID 1104).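 Also: score merges 667 nm emission intensity with spot signal to noise over triplicate slides.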 Particulars: EGFR binding, higher = more signal.
Sequence of Epidermal growth factor receptor (Homo sapiens) (P00533 whole entry, looked up): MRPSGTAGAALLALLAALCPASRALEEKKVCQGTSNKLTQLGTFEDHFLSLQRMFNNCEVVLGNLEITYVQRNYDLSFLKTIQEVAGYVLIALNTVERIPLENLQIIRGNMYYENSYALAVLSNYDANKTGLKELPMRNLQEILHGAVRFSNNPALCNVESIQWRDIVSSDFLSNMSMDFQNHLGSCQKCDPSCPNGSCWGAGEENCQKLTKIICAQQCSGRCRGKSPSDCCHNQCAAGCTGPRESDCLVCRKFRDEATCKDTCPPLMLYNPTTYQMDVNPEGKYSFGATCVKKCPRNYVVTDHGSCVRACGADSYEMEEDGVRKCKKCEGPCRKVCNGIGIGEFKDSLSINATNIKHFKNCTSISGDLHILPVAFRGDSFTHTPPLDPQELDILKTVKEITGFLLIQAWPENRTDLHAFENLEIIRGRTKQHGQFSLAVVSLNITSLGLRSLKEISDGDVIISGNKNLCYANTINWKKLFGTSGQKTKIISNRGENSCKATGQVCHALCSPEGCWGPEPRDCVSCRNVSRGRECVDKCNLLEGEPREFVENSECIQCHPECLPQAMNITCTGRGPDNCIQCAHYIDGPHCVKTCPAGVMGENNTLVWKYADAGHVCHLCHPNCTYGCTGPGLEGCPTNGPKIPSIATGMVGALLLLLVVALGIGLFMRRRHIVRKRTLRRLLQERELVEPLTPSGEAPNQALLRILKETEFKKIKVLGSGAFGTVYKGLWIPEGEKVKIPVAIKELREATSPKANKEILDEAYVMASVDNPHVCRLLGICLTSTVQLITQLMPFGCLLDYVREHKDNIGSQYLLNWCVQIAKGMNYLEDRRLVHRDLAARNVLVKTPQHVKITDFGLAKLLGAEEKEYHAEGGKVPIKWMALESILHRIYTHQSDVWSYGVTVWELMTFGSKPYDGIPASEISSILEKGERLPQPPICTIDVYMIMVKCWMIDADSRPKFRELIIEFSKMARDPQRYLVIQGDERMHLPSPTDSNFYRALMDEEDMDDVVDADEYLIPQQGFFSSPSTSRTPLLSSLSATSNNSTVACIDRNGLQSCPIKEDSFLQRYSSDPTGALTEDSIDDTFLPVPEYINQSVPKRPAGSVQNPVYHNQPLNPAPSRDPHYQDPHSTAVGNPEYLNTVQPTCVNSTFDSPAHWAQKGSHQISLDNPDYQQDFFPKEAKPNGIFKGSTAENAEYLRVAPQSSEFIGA
Test [8] concerns the target Follistatin-related protein 3 (Homo sapiens) (UniProt O95633). As to the kind of experiment: compounds binding follistatin-related protein 3 – biochemical, small-molecule microarray, 635 nm fluorescence, primary screen (AID 1105).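 Also: score merges emission near 667 nm and signal to noise per printed spot across three slides.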 Particulars: FSTL3 binding, higher = more signal.
For test [9], the target named is Dickkopf-related protein 1 (Homo sapiens) (UniProt O94907). The test can be described thus: small molecules binding DKK1 protein – biochemical, small-molecule microarray, 635 nm fluorescence scan, primary screen (AID 1106).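 Also: score merges emission near 667 nm with signal to noise over three replicate slides.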 Conditions: higher = more signal.
Sequence of Dickkopf-related protein 1 (Homo sapiens) (O94907 whole entry, looked up): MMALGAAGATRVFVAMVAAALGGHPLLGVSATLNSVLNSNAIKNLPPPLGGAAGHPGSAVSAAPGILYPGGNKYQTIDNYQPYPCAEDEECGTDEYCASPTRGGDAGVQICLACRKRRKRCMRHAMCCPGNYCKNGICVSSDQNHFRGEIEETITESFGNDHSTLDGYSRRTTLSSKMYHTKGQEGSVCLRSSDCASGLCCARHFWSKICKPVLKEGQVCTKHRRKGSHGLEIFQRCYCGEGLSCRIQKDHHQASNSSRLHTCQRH
Test [10] relates to Inhibin beta A chain (activin A). The test can be described thus: small molecules binding activin A – biochemical, small-molecule microarray, 635 nm fluorescence scan, primary screen (AID 1107).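 Also: mouse activin A protein probed at 4.33 µg/mL on printed slides; score merges bound-protein fluorescence near 667 nm with spot signal-to-noise.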 Particulars: INHBA, higher = more signal.
Test [11] relates to Human papillomavirus type 1a protein E7 (residues 44-93). As to the kind of experiment: small molecules binding HPV E7 44-93 – biochemical, small-molecule microarray, residues 44-93, 635 nm fluorescence, primary screen (AID 1108).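 Also: E7 fragment applied at 1 µg/mL in TBST for 1 h at 4 C; score combines spot fluorescence with its signal to noise ratio.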 Particulars: fluorescence 635 nm, higher = more signal.
A short description of test [12]: hepatitis C replication reporter changes, two-sided – Huh7 cells, luciferase reporter, HCV replication inhibitor project, primary screen (AID 1109).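 Also: huh7 hepatoma cells harbouring a luciferase neomycin HCV replicon reporter; luciferase luminescence as measure of HCV replicon replication; test concentration not given here.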 Conditions: Huh7 HCV replicon luciferase reporter, 48 h; higher = more signal. (In general: A reporter such as luciferase makes a cellular process visible.)
In test [13] the target is Left-right determination factor 2 (Homo sapiens) (UniProt O00292). As to the kind of experiment: small molecules binding LEFTY2 protein – biochemical, small-molecule microarray, 635 nm fluorescence scan, primary screen (AID 1110). Particulars: higher = more signal.
Sequence of Left-right determination factor 2 (Homo sapiens) (O00292 whole entry, looked up): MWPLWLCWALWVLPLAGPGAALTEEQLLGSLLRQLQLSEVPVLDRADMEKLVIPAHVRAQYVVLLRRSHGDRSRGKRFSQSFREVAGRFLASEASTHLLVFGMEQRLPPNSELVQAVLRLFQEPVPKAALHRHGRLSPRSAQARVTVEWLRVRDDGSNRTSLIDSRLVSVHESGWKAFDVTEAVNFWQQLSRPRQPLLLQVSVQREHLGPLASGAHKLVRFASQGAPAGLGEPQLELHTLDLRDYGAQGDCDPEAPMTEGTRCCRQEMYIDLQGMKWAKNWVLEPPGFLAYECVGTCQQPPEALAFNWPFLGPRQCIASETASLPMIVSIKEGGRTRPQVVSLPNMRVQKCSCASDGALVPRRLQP
The target in test [14] is Calmodulin-1 (Homo sapiens) (UniProt P0DP23). The test can be described thus: small molecules binding calmodulin-1 with EGTA – biochemical, small-molecule microarray, Cy5-labelled CALM1, profiling panel (AID 1111).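 Also: labelled calmodulin applied in Tris saline Tween buffer holding calcium plus EGTA and DTT.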 Particulars: Cy5-CALM1 binding fluorescence, higher = more signal.
For test [15] the target is unchanged. As to the kind of experiment: small molecules binding Ca-loaded calmodulin-1 – biochemical, small-molecule microarray, Cy5-labelled CALM1, plus calcium, artefact control for SMM control-protein annotation, profiling panel (AID 1112).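 Also: score merges spot fluorescence with signal to noise from triplicate slides.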 Conditions: Cy5-CALM1 binding fluorescence, higher = more signal.
A short description of test [16]: probe aWnt5a binding to arrayed compounds – biochemical, biotinylated probe, 635/667 nm fluorescence, primary screen (AID 1113).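 Also: score merges 667 nm fluorescence intensity with signal-to-noise per printed feature.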 Conditions: small-molecule microarray, higher = more signal.
Test [17] is described as follows: probe aShh binding to arrayed compounds – biochemical, biotinylated probe, 635/667 nm fluorescence, primary screen (AID 1114).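 Also: probe is biotin-labelled aShh protein from a stem cell growth factor screen; measures binding of labelled protein to compounds printed on the slide; score merges feature fluorescence at 667 nm with signal-to-noise.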 Conditions: small-molecule microarray, higher = more signal.
Test [18] is described as follows: probe aNog binding to arrayed compounds – biochemical, biotinylated probe, 635/667 nm fluorescence, primary screen (AID 1115).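 Also: probe is biotinylated aNog protein used at 0.15 µg/mL for 1 h at 4 C; z-score combines 667 nm fluorescence of each spot with its signal to noise.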 Particulars: small-molecule microarray, higher = more signal.
Test [19] has as its target Torsin-1A-interacting protein 1 (Homo sapiens) (UniProt Q5JTV8). As to the kind of experiment: compound microarray binding of lysate hLAP1 – cell lysate, small-molecule microarray, COS7 lysate, 635/667 nm fluorescence, primary screen (AID 1116). Particulars: 635 nm fluorescence, higher = more signal.
Test [20] addresses Alpha-bungarotoxin (Bungarus multicinctus) (UniProt P60615). The test can be described thus: compounds binding labelled alpha-BTX control protein – biochemical, small-molecule microarray, Alexa647 label, 635/667 nm fluorescence, artefact control for SMM control protein annotation, profiling panel (AID 1117). Conditions: alpha-BTX-A647 binding fluorescence, higher = more signal.

Sequence of Fibroblast growth factor 10 (Homo sapiens) (O15520 whole entry, looked up): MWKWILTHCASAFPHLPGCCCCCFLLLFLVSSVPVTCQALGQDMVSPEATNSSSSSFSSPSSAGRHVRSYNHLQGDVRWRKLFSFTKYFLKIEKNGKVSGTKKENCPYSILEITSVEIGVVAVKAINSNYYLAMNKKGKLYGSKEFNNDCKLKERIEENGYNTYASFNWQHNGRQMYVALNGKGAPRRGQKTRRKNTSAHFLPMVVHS
Sequence of Follistatin-related protein 3 (Homo sapiens) (O95633 whole entry, looked up): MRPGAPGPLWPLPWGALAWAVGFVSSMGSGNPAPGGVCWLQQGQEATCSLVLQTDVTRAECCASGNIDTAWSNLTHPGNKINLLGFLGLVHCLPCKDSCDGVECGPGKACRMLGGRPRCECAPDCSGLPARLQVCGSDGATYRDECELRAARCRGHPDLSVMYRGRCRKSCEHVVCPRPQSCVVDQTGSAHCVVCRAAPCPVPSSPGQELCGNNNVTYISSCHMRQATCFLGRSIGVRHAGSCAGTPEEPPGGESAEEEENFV
Sequence of Alpha-bungarotoxin (Bungarus multicinctus) (P60615 whole entry, looked up): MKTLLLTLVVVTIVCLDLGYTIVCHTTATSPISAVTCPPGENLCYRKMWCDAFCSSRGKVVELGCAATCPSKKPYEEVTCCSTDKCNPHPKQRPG
Sequence of Torsin-1A-interacting protein 1 (Homo sapiens) (Q5JTV8 whole entry, looked up): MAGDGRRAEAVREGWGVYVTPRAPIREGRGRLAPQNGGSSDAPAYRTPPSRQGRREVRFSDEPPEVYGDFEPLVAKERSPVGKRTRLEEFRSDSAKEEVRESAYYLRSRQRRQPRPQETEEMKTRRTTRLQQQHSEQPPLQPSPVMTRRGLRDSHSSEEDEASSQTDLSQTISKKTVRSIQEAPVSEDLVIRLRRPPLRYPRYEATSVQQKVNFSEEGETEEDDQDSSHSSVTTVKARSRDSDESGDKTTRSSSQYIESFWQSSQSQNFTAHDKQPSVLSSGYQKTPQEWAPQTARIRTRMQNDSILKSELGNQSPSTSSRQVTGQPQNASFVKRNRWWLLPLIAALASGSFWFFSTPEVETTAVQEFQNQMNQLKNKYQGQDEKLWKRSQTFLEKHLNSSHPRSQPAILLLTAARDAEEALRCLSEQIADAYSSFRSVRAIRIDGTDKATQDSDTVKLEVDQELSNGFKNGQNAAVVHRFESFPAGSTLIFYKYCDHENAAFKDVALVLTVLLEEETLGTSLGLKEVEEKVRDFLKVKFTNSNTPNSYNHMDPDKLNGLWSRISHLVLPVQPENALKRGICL

Turning to `COc1ccc(NN2C(C(O)c3ccco3)C=CC3C(=O)N(C4CCCCC4)C(=O)C32)cc1` (stereo not given), the composite z-score in test [1] stood at 1.39; in [2], 0.456; in [3] it was 0.689; in test [5], 1.35; in [6] it was 1.32; in test [7] it was 0.423. Further, the composite z-score in test [8] came out at 1.49; in test [9], 0.0006; in [10] it was 0.725; in test [11], 1.42; in test [13] it was 0.519; in test [14] it was 0.9. The composite z-score in test [15] turned out to be 0.267; in test [16], 0.0613; in [17] it was 0.0639; in [18], 0.353; in test [19], 0.605; in test [20], 0.916. For the same compound, the z-score in test [4] is 0.157 (inactive); in test [12] it was 0.224.
For `O=C(N1CCCCC1)[C@@]1(Cc2ccccc2)COC(c2ccc(OCCCO)cc2)=N1`, the composite z-score in [1] was 1.48; in test [2], 1.11; in [3], 1.25; in test [5] it was 1.44; in test [6] it was 0.705; in test [7] it was -0.153. The composite z-score in test [8] was 0.12; in test [9] it was -0.275; in test [10], 0.691; in test [11], 0.242; in test [13] it was -0.462; in test [14], 2.02. Moreover, the composite z-score in test [15] is 1.23; in [16], 0.113; in [17], 0.253; in test [18], 0.293; in test [19] it was 0.996; in test [20], 1.83. For the same compound, the z-score is 0.419 (inactive) in test [4] and -1.98 in test [12].
As to `Cc1ccc(C(C)CC(O)C2C=CC3C(=O)N(c4ccccc4)C(=O)C3N2Nc2ccc(C(C)C)cc2)o1` (stereo not given), the composite z-score in [1] came out at 0.938; in [2], 1.14; in test [3], 1.37; in [5], 0.545; in test [6] it was 0.777; in [7], 0.17. Also, the composite z-score was 0.679 in test [8]; -0.252 in test [9]; 1.13 in test [10]; 1.33 in test [11]; -0.0337 in [13]; 2.35 in test [14]. Also, the composite z-score in test [15] was 1.01; in [16], 0.14; in test [17] it was -0.043; in test [18] it was 0.0485; in test [19] it was 0.801; in [20], 1.64. In addition, the results for the z-score in test [4] and in [12] were 1.46 (inactive) and 1.02, respectively.
As to `CC(=O)NCCCC[C@@H]1NC(=O)[C@@H]2C[C@H](C(=O)O)[C@H](c3ccc(O)cc3)N2C1=O`, the composite z-score was 1.66 in test [1]; -0.106 in test [2]; 1.06 in test [3]; -0.947 in test [5]; -1.18 in test [6]; -1.7 in [7]. Further, the composite z-score in test [8] is -1.98; in test [9] it was -1.46; in test [10], -2.08; in [11], -0.745; in [13], -2.7; in test [14], -0.329. The composite z-score in test [15] was 0.104; in test [16], -0.184; in test [17], -0.221; in test [18], -0.33; in test [19], -0.998; in test [20], -0.371. The z-score in test [4] was -0.905 (inactive); in [12] it was 0.117.
For the compound `COC(=O)C(CC#Cc1ccc2c(c1)[C@]1(C(=O)N2)[C@H](C(=O)O)[C@H]2C(=O)O[C@H](c3ccccc3)[C@H](c3ccccc3)N2[C@@H]1c1ccccc1OCCO)C(=O)OC`, the composite z-score in [1] stood at 1.58; in test [2], 0.485; in test [3], 0.327; in test [5] it was 1.19; in test [6] it was 1.31; in test [7], 0.384. Also, the composite z-score in [8] came out at 1.06; in test [9] it was 0.337; in test [10], 0.194; in test [11], 0.851; in test [13], 0.445; in test [14] it was 1.62. For the same compound, the composite z-score is 0.369 in test [15]; -0.001 in test [16]; 0.108 in test [17]; 0.767 in [18]; 1.1 in test [19]; 1.79 in test [20]. Also, the figures for the z-score in [4] and in test [12] were 0.78 (inactive) and -2.04, respectively.
In the case of `NCCCCCNC(=O)[C@@H]1C[C@@H]2C(=O)N[C@@H](CCCCN)C(=O)N2[C@@H]1c1cccc(OCCO)c1`, the composite z-score in [1] was 0.858; in [2] it was 1.24; in [3], 0.826; in [5], 0.699; in test [6], 0.642; in test [7], -0.0511. Further, the composite z-score in [8] is 1.44; in [9], 0.969; in test [10], 0.428; in [11], 0.309; in test [13], 0.599; in test [14] it was -0.804. Besides, the composite z-score in [15] is -0.262; in [16] it was 0.0921; in test [17], 0.241; in test [18] it was 0.628; in test [19], 1.97; in test [20], -0.066. Also, the values for the z-score in [4] and in [12] were -0.107 (inactive) and 0.731, respectively.
